Data on 10 compounds can be found in ChEMBL document CHEMBL3988442, “University of Dundee, Small-Polar-MMV Screening Library” (2021).

Parameters in all cases: scale not given: direction of the effect not stated beside the values
In assay [1] the target is Protein translocase subunit SecA (Escherichia coli (strain K12)) (UniProt P10408). In words: Assay to Identify E. coli SecA ATPase Inhibitors. In kind it is functional. To be noted: 30 µM.
Assay [2] has as its target T1, Ubiquitin-activating enzyme e1, putative (Leishmania donovani (strain BPK282A1)) (UniProt E9BSI1).
T1 sequence (whole entry): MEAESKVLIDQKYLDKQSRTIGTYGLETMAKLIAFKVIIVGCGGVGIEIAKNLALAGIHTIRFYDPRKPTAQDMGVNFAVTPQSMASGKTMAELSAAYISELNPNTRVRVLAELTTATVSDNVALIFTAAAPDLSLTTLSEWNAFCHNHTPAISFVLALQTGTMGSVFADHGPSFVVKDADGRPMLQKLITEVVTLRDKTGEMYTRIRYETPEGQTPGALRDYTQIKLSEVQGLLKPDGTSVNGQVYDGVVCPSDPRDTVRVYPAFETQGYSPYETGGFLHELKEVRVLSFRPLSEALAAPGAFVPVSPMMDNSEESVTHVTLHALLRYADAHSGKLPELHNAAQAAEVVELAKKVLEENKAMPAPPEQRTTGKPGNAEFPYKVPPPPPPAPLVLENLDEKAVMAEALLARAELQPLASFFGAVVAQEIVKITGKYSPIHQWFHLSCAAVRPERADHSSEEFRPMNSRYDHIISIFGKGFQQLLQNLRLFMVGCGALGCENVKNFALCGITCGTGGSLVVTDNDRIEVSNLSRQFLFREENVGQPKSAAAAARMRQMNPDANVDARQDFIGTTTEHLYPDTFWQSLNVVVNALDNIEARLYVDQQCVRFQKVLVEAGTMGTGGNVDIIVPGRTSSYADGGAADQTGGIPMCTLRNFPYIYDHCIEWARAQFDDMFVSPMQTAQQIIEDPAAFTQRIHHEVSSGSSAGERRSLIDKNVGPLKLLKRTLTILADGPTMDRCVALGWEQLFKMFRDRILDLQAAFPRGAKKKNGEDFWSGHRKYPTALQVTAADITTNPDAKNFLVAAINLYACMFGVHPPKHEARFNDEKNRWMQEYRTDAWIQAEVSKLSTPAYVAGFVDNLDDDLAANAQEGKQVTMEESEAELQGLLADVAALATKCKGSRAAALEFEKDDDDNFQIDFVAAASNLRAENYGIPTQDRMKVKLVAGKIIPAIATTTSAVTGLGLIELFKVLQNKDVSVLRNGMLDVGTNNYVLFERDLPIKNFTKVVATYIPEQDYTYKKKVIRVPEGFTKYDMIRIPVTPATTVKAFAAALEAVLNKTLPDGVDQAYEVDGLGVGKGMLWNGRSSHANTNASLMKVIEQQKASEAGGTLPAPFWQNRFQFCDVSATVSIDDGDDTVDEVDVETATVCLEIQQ
In words: Leishmania donovani Ubiquitin Activating Enzyme (LdE1). In kind it is functional. As to conditions: 30 µM.

For assay [3], the target named is AMP-activated protein kinase, AMPK (Homo sapiens) (UniProt P54646+O43741+P54619+Q9UGJ0+Q9Y478+Q13131+Q9UGI9). In words: AMP-dependent Kinase enzyme assay. An in vitro enzyme assay that detects ADP turnover that is directly proportional to AMPK activity. This uses naive AMPK that is activated during the assay with MK-8722. It counts as functional. To be noted: 30 µM.

In assay [4] the target is Sialic acid-binding Ig-like lectin 9 (Homo sapiens) (UniProt Q9Y336). In words: Hs-Siglec9 ALPHAscreen SOP 20170721. To be noted: 10 µM. For orientation: Alpha assays give light when donor and acceptor beads are brought close together.
Assay [5] deals with Trypanosoma cruzi. In words: Trypanosoma cruzi phosphomannomutase and mannose-1-phosphate guanylyltransferase assay. It counts as functional. As to conditions: 10 µM.
Assay [6] deals with T2, Arginase-2, mitochondrial (Homo sapiens) (UniProt P78540).
T2 sequence (whole entry): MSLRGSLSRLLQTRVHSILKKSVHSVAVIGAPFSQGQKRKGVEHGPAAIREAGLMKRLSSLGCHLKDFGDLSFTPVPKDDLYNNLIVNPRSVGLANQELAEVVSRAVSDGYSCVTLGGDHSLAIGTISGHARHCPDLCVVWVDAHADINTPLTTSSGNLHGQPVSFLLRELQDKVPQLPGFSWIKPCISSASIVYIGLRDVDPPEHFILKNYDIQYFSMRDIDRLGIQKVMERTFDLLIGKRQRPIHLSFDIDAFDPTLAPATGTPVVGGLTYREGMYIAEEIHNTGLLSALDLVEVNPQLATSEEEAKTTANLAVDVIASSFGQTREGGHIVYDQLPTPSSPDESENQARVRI
In words: in vitro enzyme assay to detect the production of urea directly proportional to the activity of Arginase II. Also: in the data most compounds retested in dose-response had high values. To be noted: 33.3 µM. It counts as functional.

Assay [7] deals with T3, Proteasome subunit beta (Trypanosoma cruzi) (UniProt O96673).
T3 sequence (whole entry): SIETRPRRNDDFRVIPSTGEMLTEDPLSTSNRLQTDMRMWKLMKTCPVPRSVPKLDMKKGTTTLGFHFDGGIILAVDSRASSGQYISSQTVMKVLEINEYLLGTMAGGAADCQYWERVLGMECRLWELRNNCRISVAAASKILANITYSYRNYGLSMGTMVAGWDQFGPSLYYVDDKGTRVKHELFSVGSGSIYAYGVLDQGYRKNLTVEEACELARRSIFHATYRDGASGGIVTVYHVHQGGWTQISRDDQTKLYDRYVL
In words: Trypanosoma cruzi proteasome chymotrypsin-like activity (TcProtChymo) assay. Also: in the data most compounds retested in dose-response had high values. It counts as functional. To be noted: 9.37 µM.

The species named for assay [8] is Homo sapiens. In words: To identify inhibition of the IFN signalling (Jak-Stat) pathway via expression of an eGFP reporter gene under the control of an IFN-stimulated response element (ISRE) containing MxA promoter. As to conditions: 30 µM. In kind it is functional. For orientation: A reporter such as luciferase makes a cellular process visible.
The target in assay [9] is T4, Tyrosyl-tRNA synthetase, putative (Trypanosoma cruzi (strain CL Brener)) (UniProt Q4DSP6).
T4 sequence (whole entry): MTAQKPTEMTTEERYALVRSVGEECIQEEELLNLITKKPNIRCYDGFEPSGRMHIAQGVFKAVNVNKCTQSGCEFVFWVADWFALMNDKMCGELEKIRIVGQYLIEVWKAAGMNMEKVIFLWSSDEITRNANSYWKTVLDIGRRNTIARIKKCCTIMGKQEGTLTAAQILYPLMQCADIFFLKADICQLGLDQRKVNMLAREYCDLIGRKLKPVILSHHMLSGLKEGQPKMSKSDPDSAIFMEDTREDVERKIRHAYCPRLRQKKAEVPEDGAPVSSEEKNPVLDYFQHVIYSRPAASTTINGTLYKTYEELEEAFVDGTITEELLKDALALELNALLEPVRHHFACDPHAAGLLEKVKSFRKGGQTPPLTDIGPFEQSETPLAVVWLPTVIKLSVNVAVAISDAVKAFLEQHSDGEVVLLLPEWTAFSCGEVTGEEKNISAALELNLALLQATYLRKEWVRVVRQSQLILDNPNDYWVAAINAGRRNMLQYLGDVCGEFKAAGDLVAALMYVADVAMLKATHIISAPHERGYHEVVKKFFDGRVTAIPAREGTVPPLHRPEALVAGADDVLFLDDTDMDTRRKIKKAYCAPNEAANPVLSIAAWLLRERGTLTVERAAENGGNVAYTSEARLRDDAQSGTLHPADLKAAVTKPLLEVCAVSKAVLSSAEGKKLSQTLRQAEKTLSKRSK
In words: Trypanosoma cruzi tyrosyl tRNA synthetase (TcYRS) _High Tyrosine SOP. Also: in the data most compounds retested in dose-response had high values. To be noted: 30 µM. It counts as functional.

Assay [10] addresses T4, Tyrosyl-tRNA synthetase, putative (Trypanosoma cruzi (strain CL Brener)). In words: Trypanosoma cruzi tyrosyl tRNA synthetase (TcYRS) SOP. It counts as functional. As to conditions: 30 µM.
Assay [11] deals with Chromo domain-containing protein 1 (Saccharomyces cerevisiae (strain ATCC 204508 / S288c) (Baker's yeast)) (UniProt P32657). In words: ScCHD-1 Enzyme Inhibition Assay. Also: in the data most compounds retested in dose-response had high values. It counts as functional. As to conditions: 30 µM.

For some assays here: Results with a measured potency or affinity are listed apart.

Sialic acid-binding Ig-like lectin 9 (Homo sapiens), sequence (Q9Y336 whole entry): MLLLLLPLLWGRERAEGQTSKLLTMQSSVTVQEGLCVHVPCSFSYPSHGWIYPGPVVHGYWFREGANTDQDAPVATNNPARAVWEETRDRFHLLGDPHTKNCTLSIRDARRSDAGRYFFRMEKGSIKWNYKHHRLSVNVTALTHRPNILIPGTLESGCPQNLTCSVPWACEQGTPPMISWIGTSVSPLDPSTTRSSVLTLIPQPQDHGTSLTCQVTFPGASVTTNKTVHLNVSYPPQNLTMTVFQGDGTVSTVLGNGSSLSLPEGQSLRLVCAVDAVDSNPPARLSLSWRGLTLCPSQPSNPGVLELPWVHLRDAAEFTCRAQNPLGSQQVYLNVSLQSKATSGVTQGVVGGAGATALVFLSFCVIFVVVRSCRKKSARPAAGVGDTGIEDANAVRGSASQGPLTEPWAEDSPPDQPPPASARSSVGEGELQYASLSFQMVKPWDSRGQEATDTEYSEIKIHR
Chromo domain-containing protein 1 (Saccharomyces cerevisiae (strain ATCC 204508 / S288c) (Baker's yeast)), sequence (P32657 whole entry, the tested form may be a part): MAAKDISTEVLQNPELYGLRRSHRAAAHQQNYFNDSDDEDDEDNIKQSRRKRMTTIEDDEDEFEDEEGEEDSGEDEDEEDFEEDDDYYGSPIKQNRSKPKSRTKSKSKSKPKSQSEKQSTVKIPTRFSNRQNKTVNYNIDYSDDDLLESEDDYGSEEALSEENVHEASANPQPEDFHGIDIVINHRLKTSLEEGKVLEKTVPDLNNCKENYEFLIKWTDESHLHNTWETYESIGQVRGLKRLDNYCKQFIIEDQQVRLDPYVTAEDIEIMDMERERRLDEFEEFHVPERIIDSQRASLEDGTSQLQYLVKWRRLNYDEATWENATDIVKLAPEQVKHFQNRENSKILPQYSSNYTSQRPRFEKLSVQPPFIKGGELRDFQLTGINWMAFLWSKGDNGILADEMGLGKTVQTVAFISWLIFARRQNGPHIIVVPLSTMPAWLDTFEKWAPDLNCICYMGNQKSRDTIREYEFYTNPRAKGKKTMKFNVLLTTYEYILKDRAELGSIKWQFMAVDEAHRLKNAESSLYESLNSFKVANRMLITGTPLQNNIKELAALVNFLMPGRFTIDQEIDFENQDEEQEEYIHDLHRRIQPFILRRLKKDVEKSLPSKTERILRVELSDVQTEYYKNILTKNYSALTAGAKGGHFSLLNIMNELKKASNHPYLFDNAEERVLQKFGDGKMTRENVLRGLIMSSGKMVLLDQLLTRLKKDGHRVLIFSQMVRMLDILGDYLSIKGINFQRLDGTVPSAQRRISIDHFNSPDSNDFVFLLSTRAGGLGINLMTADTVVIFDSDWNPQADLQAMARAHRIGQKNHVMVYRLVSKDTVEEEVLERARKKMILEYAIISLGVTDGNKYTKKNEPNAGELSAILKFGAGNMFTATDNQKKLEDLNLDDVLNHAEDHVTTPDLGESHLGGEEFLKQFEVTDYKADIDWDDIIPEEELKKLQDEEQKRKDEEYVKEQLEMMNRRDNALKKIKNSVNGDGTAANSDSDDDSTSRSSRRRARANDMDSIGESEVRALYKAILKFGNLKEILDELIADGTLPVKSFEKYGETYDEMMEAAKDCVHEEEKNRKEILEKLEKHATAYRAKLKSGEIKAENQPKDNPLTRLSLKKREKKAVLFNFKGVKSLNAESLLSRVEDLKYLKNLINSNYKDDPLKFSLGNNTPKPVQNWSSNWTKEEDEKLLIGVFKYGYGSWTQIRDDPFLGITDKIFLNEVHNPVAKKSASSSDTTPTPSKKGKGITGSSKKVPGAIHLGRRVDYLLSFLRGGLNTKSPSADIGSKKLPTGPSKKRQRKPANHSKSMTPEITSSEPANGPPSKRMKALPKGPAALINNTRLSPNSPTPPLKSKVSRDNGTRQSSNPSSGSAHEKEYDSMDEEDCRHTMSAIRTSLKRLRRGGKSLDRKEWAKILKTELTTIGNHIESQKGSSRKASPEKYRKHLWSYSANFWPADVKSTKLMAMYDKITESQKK
Protein translocase subunit SecA (Escherichia coli (strain K12)), sequence (P10408 whole entry): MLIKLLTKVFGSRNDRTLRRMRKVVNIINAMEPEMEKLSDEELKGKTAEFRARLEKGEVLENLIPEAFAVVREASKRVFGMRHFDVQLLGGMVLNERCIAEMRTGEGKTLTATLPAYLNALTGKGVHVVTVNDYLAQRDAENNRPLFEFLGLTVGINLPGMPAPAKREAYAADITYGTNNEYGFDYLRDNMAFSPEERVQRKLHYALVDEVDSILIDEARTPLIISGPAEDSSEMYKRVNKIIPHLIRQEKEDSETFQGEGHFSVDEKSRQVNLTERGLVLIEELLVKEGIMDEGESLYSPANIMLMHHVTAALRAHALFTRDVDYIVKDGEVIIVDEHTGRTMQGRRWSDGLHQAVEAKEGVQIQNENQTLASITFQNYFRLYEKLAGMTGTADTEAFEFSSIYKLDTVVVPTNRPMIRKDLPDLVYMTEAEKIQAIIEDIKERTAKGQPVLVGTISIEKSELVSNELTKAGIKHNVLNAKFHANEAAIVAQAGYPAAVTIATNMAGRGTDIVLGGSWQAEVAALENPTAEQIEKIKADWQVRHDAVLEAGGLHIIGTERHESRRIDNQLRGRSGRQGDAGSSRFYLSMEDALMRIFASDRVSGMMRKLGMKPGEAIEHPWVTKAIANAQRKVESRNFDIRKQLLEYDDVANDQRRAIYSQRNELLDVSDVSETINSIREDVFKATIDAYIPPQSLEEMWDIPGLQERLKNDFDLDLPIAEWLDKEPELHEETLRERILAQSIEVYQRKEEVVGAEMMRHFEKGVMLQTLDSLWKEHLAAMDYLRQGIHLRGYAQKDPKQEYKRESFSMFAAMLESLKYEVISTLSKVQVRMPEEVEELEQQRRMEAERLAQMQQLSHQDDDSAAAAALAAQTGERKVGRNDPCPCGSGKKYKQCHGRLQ

As for `CCn1ncc2c1C(COCC1CC1)CN(C(=O)c1cccs1)C2` (stereo not given), the Percent Effect in assay [1] is 1.75%; in [2] it was 24.7%; in [3] it was -1.43%; in assay [4], 2.69%; in [5] it was -0.794%; in assay [6], -6.39%. For the same compound, the Percent Effect is 13.6% in assay [7]; 21.1% in assay [8]; 7.29% in assay [9]; 13.6% in assay [10]; -3.6% in [11].

As to `CN(C)S(=O)(=O)N1CCCC1CC(=O)c1cccs1` (stereo not given), the Percent Effect in assay [1] was 2.35%; in assay [2], 2.7%; in [3], -3.98%; in [4] it was 2.64%; in [5], 1.74%; in assay [6], 11.9%. Besides, the Percent Effect in [7] is -0.862%; in [8], 16.6%; in [9], -2.65%; in assay [10] it was 4.88%; in assay [11], -1.64%.

For `OC1CCN(Cc2cc3c(cc2Br)OCCO3)CC1`, the Percent Effect in [1] is -3.08%; in assay [2], 4.17%; in [3] it was 1.37%; in assay [4], -5.64%; in [5], -7.68%; in [6], 4.42%. Further, the Percent Effect was 0.526% in assay [7]; -3.8% in assay [8]; 1.05% in assay [9]; 2.56% in assay [10]; -1.21% in [11].

Regarding `COc1ccc(Cl)cc1NCC(=O)NCCNc1cnccn1`, the Percent Effect in [1] was -3.85%; in [2] it was -5.41%; in [3] it was 2.13%; in assay [4] it was 13.2%; in assay [5] it was -2.17%; in [6], -2.4%. For the same compound, the Percent Effect was 3.96% in assay [7]; -1.56% in [8]; 4.43% in assay [9]; 13.6% in [10]; -3.88% in assay [11].

On to `c1csc(-c2nc(CN3CCOC(Cn4cncn4)C3)co2)c1` (stereo not given), for which the Percent Effect in assay [1] is -2.48%; in assay [2] it was 10.8%; in assay [3] it was -9.47%; in assay [4], -3.91%; in assay [5], -0.0943%; in assay [6] it was -6.01%. The Percent Effect in assay [7] is 20.4%; in assay [8] it was 9.28%; in [9], 9.36%; in assay [10], 18.5%; in assay [11] it was -5.77%.

Regarding `Cc1cc(CN2CCOC(CN(C)C)C2)no1` (stereo not given), the Percent Effect is -5.93% in assay [1]; 5.41% in assay [2]; -1.25% in assay [3]; 0.559% in assay [4]; -4.92% in assay [5]; 1.66% in assay [6]. Besides, the Percent Effect in assay [7] was -2.15%; in [8] it was 14.9%; in assay [9], 1.98%; in assay [10], 1.22%; in [11], 6.53%.

As to `Cc1noc(Cl)c1CCC(=O)N1CCCCC1Cn1cccn1` (stereo not given), the Percent Effect was -5.73% in assay [1]; 5.26% in [2]; 1.98% in [3]; -0.589% in assay [4]; 1.85% in [5]; -2.37% in assay [6]. The Percent Effect is 9.3% in [7]; -6.24% in [8]; 3.19% in [9]; 5.2% in assay [10]; -7.11% in assay [11].

Take `COCCO[C@H]1CCN(Cc2cccs2)[C@H]1Cc1cccnc1`: the Percent Effect in [1] was -3.38%; in [2], 0%; in [3], -12.3%; in [4], 20.5%; in assay [5], 6.35%; in assay [6], -1.24%. The Percent Effect in assay [7] is 11.6%; in [8] it was 0.814%; in [9], 3.23%; in assay [10] it was 6.17%; in [11], -1.24%.

For `c1ccc(CCCN2CC(n3cccn3)C2)cc1`, the Percent Effect was 0.15% in assay [1]; 2.7% in assay [2]; -2.18% in assay [3]; -4.46% in assay [4]; 5.48% in [5]; -2.03% in [6]. The Percent Effect in assay [7] was 14.7%; in assay [8] it was 25.9%; in assay [9], 7.92%; in assay [10], 23.2%; in [11] it was -5.99%.

For `CN(C)CC1CSCCCN1C(=O)c1ccc(C(C)(C)C)cc1` (stereo not given), the Percent Effect in assay [1] is 2.6%; in assay [2] it was 2.6%; in assay [3] it was 2.24%; in assay [4] it was 1.48%; in assay [5], -5.23%; in assay [6], 7.1%. Moreover, the Percent Effect in assay [7] was 1.39%; in [8], 1.95%; in assay [9] it was 6.35%; in assay [10], 16.7%; in assay [11], -4.54%.
